The supplement of paper PMC10981050
Values joined by “and” are separate entries in the source; they are usually repeats but may differ in a detail not shown here. Equal values may be shown once.

Experiments:
Assay in all cases: cell viability relative to vehicle control; higher = less cytotoxic
Details in all cases: 10 µM
K562 = tested on: K562
Method in brief: (§1)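 CRISPR-edited mutant clones and isogenic wild-type clones from four leukaemia lines were screened against Selleck bioactive, kinase and epigenetic probe libraries, with identity-inconsistent compounds excluded. Each compound was acoustically dispensed at a single 10 µM dose into 384-well plates holding 2000 cells in 50 µL medium per well. After 48 h the supernatant was removed and CellTiter-Glo luminescence was read. Viability was expressed as percent of the on-plate vehicle control and analysed in Genedata Screener.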

MARIMO = tested on: MARIMO
Method in brief: as §1

MOLM14 = tested on: MOLM14
Method in brief: as §1

OCI-AML2 = tested on: OCI-AML2
Method in brief: as §1

| Structure (SMILES) | cell viability (K562; SRSF2 genotype: SRSF2 P95H/wt) | cell viability (K562; SRSF2 genotype: SRSF2 wt/wt) [%] | cell viability (MARIMO; SRSF2 genotype: SRSF2 P95H/wt) [%] | cell viability (MARIMO; SRSF2 genotype: SRSF2 wt/wt) [%] | cell viability (MOLM14; SRSF2 genotype: SRSF2 P95H/wt) [%] | cell viability (MOLM14; SRSF2 genotype: SRSF2 wt/wt) [%] | cell viability (OCI-AML2; SRSF2 genotype: P95H/wt) [%] | cell viability (OCI-AML2; SRSF2 genotype: wt/wt) [%] |
| --- | --- | --- | --- | --- | --- | --- | --- | --- |
| CCNC(=O)C[C@@H]1N=C(c2ccc(Cl)cc2)c2cc(OC)ccc2-n2c(C)nnc21 | 72.5% and 71.1% | 73.3 | 38.9 | 41.3 | 30 | 28.7 | 24.7 | 37.5 |
| O=C(CBr)c1ccc(O)cc1 [PTP Inhibitor I] | 106% and 101% | 107 | 103 | 104 | 97.2 | 108 | 104 | 103 |
| C[C@@H]1CC[C@H]2[C@@H](C)C(=O)O[C@@H]3O[C@@]4(C)CC[C@@H]1[C@]32OO4 [Artemisinin] | 83% and 79.2% | 78.7 | 74.8 | 93.3 | 85.8 | 87.3 | 84.6 | 98.2 |
| CCN1C[C@]2(COC)CC[C@H](OC)[C@]34C1[C@H]([C@H](OC)[C@H]23)[C@@]1(OC(C)=O)C[C@H](OC)[C@@]2(O)C[C@@H]4[C@@H]1[C@H]2OC(=O)c1ccc(OC)cc1 [Crassicauline A] | 93.2% and 89.8% | 87.5 | 84.4 | 93.3 | 91.8 | 90.6 | 87.7 | 100 |
| CC(C)[C@]12O[C@H]1[C@@H]1O[C@]13[C@]1(O[C@H]1C[C@H]1C4=C(CC[C@@]13C)C(=O)OC4)[C@@H]2O [Triptolide] | 5.55% and 15% | 8.7 | 10.4 | 6.31 | 2.33 | 0.54 | 5.79 | 16 |
| CC(=O)O[C@@]12CO[C@@H]1C[C@H](O)[C@@]1(C)C(=O)[C@H](O)C3=C(C)[C@@H](OC(=O)[C@H](O)[C@@H](NC(=O)c4ccccc4)c4ccccc4)C[C@@](O)([C@@H](OC(=O)c4ccccc4)[C@H]21)C3(C)C [10-deacetyl-paclitaxel] | 25.2% and 36.9% | 34.3 | 7.89 | 4.88 | 9.1 | 3.82 | 10.3 | 15.4 |
| COCC1(CO)C(=O)C2CCN1CC2 (centres undefined) | 35.9% and 43.5% | 63.5 | 65.3 | 57.5 | 9.18 | 3.69 | 14.8 | 15.9 |
| C=C1CC[C@H]2[C@@H](C=C(C)C(=O)[C@@]3(O)C[C@H](C)[C@H](O)[C@@H]3[C@H]1O)C2(C)C [Lathyrol] | 94.9% and 95.9% | 96.9 | 92.5 | 102 | 97.1 | 96.8 | 105 | 99 |
